Measured values reported in PubChem BioAssay (NCATS).
Records with an inconclusive call do not appear. A call without a number means that no potency is given here. The source made the active and inactive calls. Unless noted, calls follow the shape of the dose curve; as a rule, active = well fitted curve in either direction with a large enough effect (not every such curve was filed as active); inconclusive = small, poorly fitted or top-dose-only effect, or another doubt; inactive = flat fitted curve, though single readings scatter.

Each molecule was assayed against Glucocorticoid receptor (Homo sapiens) (UniProt P04150) (assay: GR-EFC Redistribution (AID 451; calls by dose curve; also: potency is read from the fitted curve at half-maximal effect)). Conditions: CHO-K1 GR-EFC translocation, beta-gal luminescence, 2 h.
Glucocorticoid receptor (Homo sapiens), sequence (P04150 whole entry, looked up, the tested form may be a part): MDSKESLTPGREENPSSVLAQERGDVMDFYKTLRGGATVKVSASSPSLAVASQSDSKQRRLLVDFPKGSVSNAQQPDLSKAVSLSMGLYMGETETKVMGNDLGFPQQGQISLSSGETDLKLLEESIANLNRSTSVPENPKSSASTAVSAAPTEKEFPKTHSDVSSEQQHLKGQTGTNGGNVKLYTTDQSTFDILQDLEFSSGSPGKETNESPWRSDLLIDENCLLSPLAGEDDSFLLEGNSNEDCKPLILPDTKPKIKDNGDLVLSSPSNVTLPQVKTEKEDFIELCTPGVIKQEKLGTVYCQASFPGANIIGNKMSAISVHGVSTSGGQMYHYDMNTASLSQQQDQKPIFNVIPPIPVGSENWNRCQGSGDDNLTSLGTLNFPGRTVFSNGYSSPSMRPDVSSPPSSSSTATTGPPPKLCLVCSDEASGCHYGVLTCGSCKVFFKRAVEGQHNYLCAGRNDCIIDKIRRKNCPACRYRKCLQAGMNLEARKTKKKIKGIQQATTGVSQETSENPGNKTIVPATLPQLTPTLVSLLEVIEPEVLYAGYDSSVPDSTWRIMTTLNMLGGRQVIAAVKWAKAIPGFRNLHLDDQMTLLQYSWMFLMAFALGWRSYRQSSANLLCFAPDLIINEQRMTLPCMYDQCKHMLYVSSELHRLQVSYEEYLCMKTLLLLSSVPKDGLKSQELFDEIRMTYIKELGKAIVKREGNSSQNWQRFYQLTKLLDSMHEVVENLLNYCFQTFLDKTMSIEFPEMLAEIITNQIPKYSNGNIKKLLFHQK
In short: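 CHO-K1 cells stably expressing nuclear-localized β-gal enzyme acceptor and GR fused C-terminally to the enzyme donor fragment; ligand-driven nuclear translocation restores β-gal by complementation. Compounds titrated up to 46 uM final, 2 h at 37 °C; luminescence read.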

Row | Structure (SMILES) | Potency
1 | O=S(=O)(O)CCCc1cccc2ccccc12 | > 9.22 µM (inactive)
2 | CC(C)(Oc1ccc(-c2cccc3ccccc23)cc1)C(=O)O | > 9.22 µM (inactive)
3 | O=[N+]([O-])c1cc(Cc2cc([N+](=O)[O-])c3cccnc3c2O)c(O)c2ncccc12 | > 9.22 µM (inactive)
4 | O[C@@H](COc1cccc2ccccc12)CN1CCOCC1 | > 9.22 µM (inactive)
5 | FC(F)(F)c1nc(SCc2ccc(Cl)cc2)n[nH]1 | > 9.22 µM (inactive)
6 | O=C1c2ccccc2-c2ccc(NC(=O)[C@H]3CCCC[C@@H]3C(=O)O)cc21 | > 9.22 µM (inactive)
7 | CCOC(=O)C1=C(C)NC(=O)N[C@@H]1c1coc2cc(C)cc(C)c2c1=O | > 9.22 µM (inactive)
8 | OCCCSCCO | > 9.22 µM (inactive)
9 | CC1=N[C@@](C)(COC(=O)[C@]2(C)N[C@](C)(CO)CO2)COC1=O | > 9.22 µM (inactive)
10 | NCC[C@H](N)C(=O)O | > 9.22 µM (inactive)
11 | O=S(=O)(c1ccccc1)N1CN2CN(C1)CN(S(=O)(=O)c1ccccc1)C2 | > 9.22 µM (inactive)
12 | NC(=O)Nc1n[nH]c(-c2ccccc2)n1 | > 9.22 µM (inactive)
13 | C[C@@]1(C(=O)O)CCC[C@@H]1C(=O)O | > 9.22 µM (inactive)
14 | CCOC(=O)C(C)(C)[C@H](O)C(C)C | > 9.22 µM (inactive)
15 | N=C(N)[C@H](N=Nc1ccccc1)C(N)=O | > 9.22 µM (inactive)
16 | O=C(Cn1ccc(=O)[nH]c1=O)Nc1ccc(C(=O)O)c(O)c1 | > 9.22 µM (inactive)
17 | N[C@@H](Cc1c[nH]c2ccc([N+](=O)[O-])cc12)C(=O)O | > 9.22 µM (inactive)
18 | Nc1nc(-c2cccc([N+](=O)[O-])c2)cc(-c2cc(-c3cccc([N+](=O)[O-])c3)nc(N)n2)n1 | > 9.22 µM (inactive)
19 | O=C(O)CC[C@@]1(c2ccccc2)NC(=O)NC1=O | > 9.22 µM (inactive)
20 | NS(=O)(=O)c1ccc(N=Nc2ccc(O)c(C(=O)O)c2)cc1 | > 9.22 µM (inactive)

Row | Structure (SMILES) | Potency
21 | N=C(N)SCCSC(=N)N | > 9.22 µM (inactive)
22 | Cc1c(C(=O)O)nc(/C=C\C(=O)O)[nH]c1=O | > 9.22 µM (inactive)
23 | O=C(Nc1ccc2ncccc2c1)Nc1ccc2ncccc2c1 | > 9.22 µM (inactive)
24 | Cc1ccc(S(=O)(=O)Oc2cc(S(=O)(=O)O)cc3cc(S(=O)(=O)O)cc(N)c23)cc1 | > 9.22 µM (inactive)
25 | COc1ccc(NC(=S)Nc2ccccc2)cc1 | > 9.22 µM (inactive)
26 | Cn1cnc([N+](=O)[O-])c1Sc1nc(N)nc2c1ncn2Cc1ccccc1 | > 9.22 µM (inactive)
27 | N=C(N)SCc1cc(Cl)cc(Cl)c1O | > 9.22 µM (inactive)
28 | C[C@@](N)(/C=C\c1ccccc1)C(=O)O | > 9.22 µM (inactive)
29 | O=C(O)C1(Nc2ccc(Cl)cc2)CCCC1 | > 9.22 µM (inactive)
30 | NS(=O)(=O)c1ccc(N=C2C(=O)Nc3ccccc32)cc1 | > 9.22 µM (inactive)
31 | COCCn1c(=O)c(-c2cc(F)cc(F)c2)nc2cnc(Oc3ccccc3)nc21 | > 46 µM (inactive)
32 | O=C(O)C(Sc1ccc(Cl)cc1)Sc1ccc(Cl)cc1 | > 9.22 µM (inactive)
33 | N=c1nc(N)nc(N)n1-c1ccc(S(N)(=O)=O)cc1 | > 9.22 µM (inactive)
34 | CN(C)Cc1ccc(O)c(CN(C)C)n1 | > 9.22 µM (inactive)
35 | COC(=O)[C@]1(C)CCC(c2ccc(C)cc2)=C(CC(=O)O)C1 | > 9.22 µM (inactive)
36 | Cc1cc(CN2CCCCC2)c(O)c(CN2CCCCC2)c1 | > 9.22 µM (inactive)
37 | CCO[P@]1(=O)OC[C@@H]2O[C@H](n3cnc4c(N)ncnc43)[C@H](O)[C@@H]2O1 | > 9.22 µM (inactive)
38 | O=C(NCCO)c1ccc(Cl)cc1 | > 9.22 µM (inactive)
39 | C/C(=N/S(=O)(=O)c1ccc(Cl)c(Cl)c1)OCC(C)(C)C | > 9.22 µM (inactive)

Each molecule was assayed against Mitogen-activated protein kinase 10 (Mus musculus) (UniProt Q61831) (assay: JNK3 AlphaScreen Assay (AID 530;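 also: kinase came from lysate of stimulated human HepG2 cells; signal reports phosphorylation of biotinylated GST-cJun 1-79 at Ser73 with 10 µM ATP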)). Conditions: JNK3 lysate, c-Jun phosphorylation; series mostly up to 11.4 µM.
In short: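 Inhibitors reduce antibody binding to phosphorylated biotin-cJun, lowering AlphaScreen luminescence. Lysates from HepG2 cells pre-activated by IL-1beta plus TNF-alpha supplied JNK3; compounds were titrated.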

Row | Structure (SMILES) | Potency
40 | O=S(=O)(O)CCCc1cccc2ccccc12 | inactive
41 | CC(C)(Oc1ccc(-c2cccc3ccccc23)cc1)C(=O)O | inactive
42 | O=[N+]([O-])c1cc(Cc2cc([N+](=O)[O-])c3cccnc3c2O)c(O)c2ncccc12 | inactive
43 | O[C@@H](COc1cccc2ccccc12)CN1CCOCC1 | inactive
44 | FC(F)(F)c1nc(SCc2ccc(Cl)cc2)n[nH]1 | inactive
45 | O=C1c2ccccc2-c2ccc(NC(=O)[C@H]3CCCC[C@@H]3C(=O)O)cc21 | inactive
46 | CCOC(=O)C1=C(C)NC(=O)N[C@@H]1c1coc2cc(C)cc(C)c2c1=O | inactive
47 | OCCCSCCO | inactive
48 | CC1=N[C@@](C)(COC(=O)[C@]2(C)N[C@](C)(CO)CO2)COC1=O | inactive
49 | NCC[C@H](N)C(=O)O | inactive
50 | O=S(=O)(c1ccccc1)N1CN2CN(C1)CN(S(=O)(=O)c1ccccc1)C2 | inactive
51 | NC(=O)Nc1n[nH]c(-c2ccccc2)n1 | inactive
52 | C[C@@]1(C(=O)O)CCC[C@@H]1C(=O)O | inactive
53 | CCOC(=O)C(C)(C)[C@H](O)C(C)C | inactive
54 | N=C(N)[C@H](N=Nc1ccccc1)C(N)=O | inactive
55 | O=C(Cn1ccc(=O)[nH]c1=O)Nc1ccc(C(=O)O)c(O)c1 | inactive
56 | N[C@@H](Cc1c[nH]c2ccc([N+](=O)[O-])cc12)C(=O)O | inactive
57 | Nc1nc(-c2cccc([N+](=O)[O-])c2)cc(-c2cc(-c3cccc([N+](=O)[O-])c3)nc(N)n2)n1 | inactive
58 | O=C(O)CC[C@@]1(c2ccccc2)NC(=O)NC1=O | inactive
59 | NS(=O)(=O)c1ccc(N=Nc2ccc(O)c(C(=O)O)c2)cc1 | inactive

Row | Structure (SMILES) | Potency
60 | N=C(N)SCCSC(=N)N | inactive
61 | Cc1c(C(=O)O)nc(/C=C\C(=O)O)[nH]c1=O | inactive
62 | O=C(Nc1ccc2ncccc2c1)Nc1ccc2ncccc2c1 | inactive
63 | Cc1ccc(S(=O)(=O)Oc2cc(S(=O)(=O)O)cc3cc(S(=O)(=O)O)cc(N)c23)cc1 | inactive
64 | COc1ccc(NC(=S)Nc2ccccc2)cc1 | inactive
65 | Cn1cnc([N+](=O)[O-])c1Sc1nc(N)nc2c1ncn2Cc1ccccc1 | inactive
66 | N=C(N)SCc1cc(Cl)cc(Cl)c1O | inactive
67 | C[C@@](N)(/C=C\c1ccccc1)C(=O)O | inactive
68 | O=C(O)C1(Nc2ccc(Cl)cc2)CCCC1 | inactive
69 | NS(=O)(=O)c1ccc(N=C2C(=O)Nc3ccccc32)cc1 | inactive
70 | COCCn1c(=O)c(-c2cc(F)cc(F)c2)nc2cnc(Oc3ccccc3)nc21 | inactive
71 | O=C(O)C(Sc1ccc(Cl)cc1)Sc1ccc(Cl)cc1 | inactive
72 | N=c1nc(N)nc(N)n1-c1ccc(S(N)(=O)=O)cc1 | inactive
73 | CN(C)Cc1ccc(O)c(CN(C)C)n1 | inactive
74 | COC(=O)[C@]1(C)CCC(c2ccc(C)cc2)=C(CC(=O)O)C1 | inactive
75 | Cc1cc(CN2CCCCC2)c(O)c(CN2CCCCC2)c1 | inactive
76 | CCO[P@]1(=O)OC[C@@H]2O[C@H](n3cnc4c(N)ncnc43)[C@H](O)[C@@H]2O1 | inactive
77 | O=C(NCCO)c1ccc(Cl)cc1 | inactive
78 | C/C(=N/S(=O)(=O)c1ccc(Cl)c(Cl)c1)OCC(C)(C)C | inactive
